# Data taken from article PMC8384837, “Expanding the binding specificity for RNA recognition by a PUF domain”.
# Target: PUM1 PUF domain R1-RWT (Homo sapiens, UniProt Q14671 828-1176, S863R;R864W;Q867T)
# Assay: yeast three-hybrid, YBZ-1, SC-Leu-His + 0.5 mM 3-AT, 4 days
# Settings: tags: N-Gal4 AD-HA kept; label: inside an RPR1-promoter hybrid RNA with tandem MS2 sites; ssRNA
# Method in brief: (§1)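 The interaction score is the logarithmic change in variant frequency from input to selection. It uses log2, with a pseudocount of 1 for absent variants, and frequencies came from PCR-amplified, Illumina-sequenced repeat regions. The libraries were Pumilio-1 PUF domains randomized at the three base-contacting residues per repeat, co-expressed with matching RNA elements in strain YBZ-1 (LexA–MS2 coat fusion, HIS3 reporter). Plating lasted four days on SC-Leu (input) or SC-Leu-His + 0.5 mM 3-AT (selection).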
# Chain of PUM1 PUF domain R1-RWT (Q14671 828-1176 S863R/R864W/Q867T): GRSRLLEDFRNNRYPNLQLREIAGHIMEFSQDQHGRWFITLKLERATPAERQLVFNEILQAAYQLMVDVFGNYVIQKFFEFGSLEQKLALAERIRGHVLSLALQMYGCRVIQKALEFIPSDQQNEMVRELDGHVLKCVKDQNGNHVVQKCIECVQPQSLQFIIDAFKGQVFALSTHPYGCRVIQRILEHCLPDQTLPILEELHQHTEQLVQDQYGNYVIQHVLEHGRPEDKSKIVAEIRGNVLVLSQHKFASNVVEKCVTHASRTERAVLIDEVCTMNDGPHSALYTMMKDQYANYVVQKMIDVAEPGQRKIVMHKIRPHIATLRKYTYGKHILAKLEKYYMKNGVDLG
row,Sequence,binding signal
1,GGCUAGAACUAGUGGAUCCCCCGGCGCCCGGCGGCUCGAGCCCGGGUAAGUGUAAAUGGUCUGCAUGCCGCCGGGCGCCAUGCCUGCAGGUCGACUCUAGAAAACAUG,0.98 log2 enrichment (interaction score)
2,GGCUAGAACUAGUGGAUCCCCCGGCGCCCGGCGGCUCGAGCCCGGGUAAGUGUAAAUUGUCUGCAUGCCGCCGGGCGCCAUGCCUGCAGGUCGACUCUAGAAAACAUG,4.77 log2 enrichment (interaction score)
3,GGCUAGAACUAGUGGAUCCCCCGGCGCCCGGCGGCUCGAGCCCGGGUAAGUGUAAAUCGUCUGCAUGCCGCCGGGCGCCAUGCCUGCAGGUCGACUCUAGAAAACAUG,5.45 log2 enrichment (interaction score)

# Target: PUM1 PUF domain R7-RNK (Homo sapiens, UniProt Q14671 828-1176, S1079R;E1083K)
# Assay: as above
# Settings: tags: N-Gal4 AD-HA kept; label: inside an RPR1-promoter hybrid RNA with tandem MS2 sites; ssRNA
# Method in brief: as §1
# Chain of PUM1 PUF domain R7-RNK (Q14671 828-1176 S1079R/E1083K): as the sequence (Q14671 828-1176 S863R/R864W/Q867T) above, with R36S, W37R, T40Q, S252R, E256K counted along it
row,Sequence,binding signal
1,GGCUAGAACUAGUGGAUCCCCCGGCGCCCGGCGGCUCGAGCCCGGGUAAGUCUAAAUAGUCUGCAUGCCGCCGGGCGCCAUGCCUGCAGGUCGACUCUAGAAAACAUG,3.45 log2 enrichment (interaction score)
2,GGCUAGAACUAGUGGAUCCCCCGGCGCCCGGCGGCUCGAGCCCGGGUAAGUAUAAAUAGUCUGCAUGCCGCCGGGCGCCAUGCCUGCAGGUCGACUCUAGAAAACAUG,2.99 log2 enrichment (interaction score)
3,GGCUAGAACUAGUGGAUCCCCCGGCGCCCGGCGGCUCGAGCCCGGGUAAGUGUAAAUAGUCUGCAUGCCGCCGGGCGCCAUGCCUGCAGGUCGACUCUAGAAAACAUG,2.47 log2 enrichment (interaction score)
